Source: PubChem (Broad Institute)
esBAF inh – SWI/SNF esBAF complex inhibition. AID 602393. mouse ES cells, Bmi1-luciferase knock-in reporter, 24 h; 100% = twice the neutral-well signal. reporter increase, % at 12.5 µM. 2% of 350,000 active; in the data active = activation above about 40%; inconclusive = no clear call, values can overlap the other calls;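 also: a rise in the Bmi1 reporter signal indicates esBAF inhibition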
PAX8 inh HTS – PAX8 transcriptional activity inhibition | inhibition, % at 12.6 µM | AID 652154 | 1.2% of 360,000 active | RMG-I TPO-luciferase reporter, SteadyGlo, 24 h;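 active = mean replicate inhibition at least 60% with every replicate also reaching 60%; inconclusive = only one of the two criteria is met; inactive = mean below 60% and not all replicates reaching 60%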;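 also: luciferase light reporting Pax8 driven TPO promoter activity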
TRPM1 prom inh – inhibitors of MITF-driven TRPM1 promoter in melanoma cells | inhibition, % at 12.5 µM | SK-MEL-5 TRPM1 promoter luciferase, 24 h | AID 488899 | 0.83% of 330,000 active;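 active = mean inhibition across replicates of 60% or more, whatever share of single replicates reaches that level; inconclusive = some that reach 60%, reason not given; inactive = mean inhibition across replicates below 60%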
MITF act – activators of MITF-driven TRPM1 promoter activity in SK-MEL-5 cells; SK-MEL-5 TRPM1-promoter luciferase, 24 h; % of positive control, neutral wells = 0; activation, % at 12.5 µM; 0.75% of 300,000 active;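 active = mean activation of at least 80% with every replicate also reaching 80%; inconclusive = mean reaches 80% but some replicate falls short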
Wnt act – activates Wnt/beta-catenin signaling in a reporter cell assay; 1.2% of 300,000 active; AID 743398; activator, plate reader; activation, % at 9.35 µM; in the data active = activation above about 30%, passing the limit was not always enough; inconclusive = no clear call, values can overlap the other calls
EWS-Fli block – blocks EWS/Fli oncoprotein-driven transcription; A673 NR0B1-luciferase reporter, viability-normalised; inhibition, % at 12.6 µM; 0.67% of 350,000 active; AID 651661;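 active = mean inhibition of at least 50% after viability correction, with every replicate also passing that limit; inconclusive = mean reaches 50% but only one of two replicates passes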;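 also: firefly luciferase signal divided by Alamar Blue viability fluorescence both relative to DMSO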
A number is an active result; - = inactive; ? = inconclusive; . = no result shown. A selection: hits, their analogues and other compounds. The true share with any hit is near 4%.

SMILES	esBAF inh	PAX8 inh HTS	TRPM1 prom inh	MITF act	Wnt act	EWS-Fli block
COc1ccc(C(=O)Nc2nc3ccc(OC)cc3s2)cc1	-	-	-	.	-	-
Cn1c2ccccc2c2ccc3c(c21)C(=O)C=CC3=O	.	-	89	-	-	-
COc1cccc(-n2cnc3sc(-c4ccccc4)cc3c2=O)c1	47	-	-	101	-	-
COc1ccccc1Nc1ncc(-c2cccs2)s1	54	.	-	-	.	.
CC1(C)CC(=O)c2sc(NC(=O)C3COc4ccccc4O3)nc2C1 (stereo not drawn)	45	.	-	-	-	-
COc1cc(/C=N/NC(=Nc2ccc(C)cc2)c2nc3ccccc3s2)ccc1O	-	.	69	-	.	.
CCNC(=O)[C@H]1[C@H](CO)[C@H]2Cn3c(ccc(-c4cccc(F)c4)c3=O)[C@H]2N1Cc1nccs1	-	-	.	.	.	-
N#CC(C#N)=C(Nc1ccc(F)cc1)SCc1cccc(Br)c1	.	84.9	62.7	-	-	-
CN1CCN(c2ccc(S(=O)(=O)N3CCCCC3)cc2NC(=O)/C=C/c2ccc(OC(F)F)cc2)CC1	-	-	-	-	-	-
O=C1C=C(NCc2ccccc2)c2ccccc2C1=O	.	76.7	104.3	-	-	-
COCC(=O)Nc1ccc2c(c1)OC[C@@H](C)N(Cc1cc(F)ccc1F)C[C@H](C)[C@H](OC)CN(C)C2=O	-	-	.	.	.	-
CC(/C=N/Nc1nc(C)cc(=O)[nH]1)=C\c1ccccc1	-	-	-	-	-	-
C/C(=C\c1ccccc1)C(=O)Nc1cc(C)on1	55.6	-	-	?	-	.
CCC(=O)N1[C@H](CN(C)C(C)=O)[C@H](c2ccc(-c3cccc(F)c3)cc2)[C@@H]1CO	-	-	.	.	.	-
CC(C)OC(=O)c1ccc(NC(=O)c2ccccc2)cc1	.	-	-	-	.	.
CCOC(=O)c1ccc2nc(C)c3c(c2c1)OC(C)C3 (stereo not drawn)	-	.	-	-	.	.
CN(Cc1ccco1)c1ncnc2ccc(-c3ccc4c(ccn4C)c3)cc12	-	-	-	-	-	67
Cc1c(Cl)cccc1NC(=O)CCCN1C(=O)c2cccnc2C1=O	-	-	-	-	34	-
O=C(NCc1ccccc1)C1Cc2c(-c3ccc4c(c3)OCO4)ccnc2O1 (stereo not drawn)	-	68	.	.	-	60
O=[N+]([O-])c1nn(-c2ccc3c(c2)OCCO3)n(O)c1=Nc1ccc(Cl)cc1	-	.	64	-	-	-
CCC1=[N+](CC(=O)c2ccc(C)cc2)CCn2cccc21	43.4	-	-	-	-	-
CC(C)Cc1cc(C(=O)NCc2cccs2)no1	65.2	-	-	-	?	-
Cc1cccc(NC(=O)NC2CCCCCCC2)c1	62.2	.	-	-	-	-
CCCc1cc(C(=O)Nc2cc(Br)ccc2O)no1	56.6	-	.	.	-	-
COc1cccc(N2C(=O)/C(=C\c3cccs3)NC2=S)c1	43.5	-	-	-	-	-
SMILES	esBAF inh	PAX8 inh HTS	TRPM1 prom inh	MITF act	Wnt act	EWS-Fli block
O=C(CCCN1C(=O)/C(=C/c2ccccc2)SC1=S)Nc1cccc(O)c1	.	66.3	-	-	-	-
O=C(Nc1ccccc1)Nc1cc(Cl)cc(Cl)c1	-	.	-	-	.	.
OCCCNc1c2ccccc2nc2ccccc12	-	-	83	-	-	-
C[C@@H]1CCCCO[C@H](CN(C)Cc2ccc3c(c2)OCO3)[C@@H](C)CN([C@@H](C)CO)C(=O)c2cc(NC(=O)Nc3cccc4ccccc34)ccc2O1	-	-	.	.	.	64
Cn1c2ccccc2c(=O)c2cc(C#Cc3ccc(N)cc3)ccc21	-	-	-	-	-	-
Cc1nc2sc(C(c3ccco3)N3CCN(C(c4ccccc4)c4ccccc4)CC3)c(O)n2n1 (stereo not drawn)	-	87.5	.	.	-	-
CC(=O)c1cccc(NC(=S)NC(=O)C(C)C)c1	-	.	-	-	36	.
CNC(=O)C[C@@H]1CC[C@H]2[C@H](COc3ccc(NC(=O)Nc4ccccc4)cc3C(=O)N2C)O1	-	-	.	.	.	-
COCCCNC(=O)C1CCN(C(=O)c2oc3cc4sc(N(C)C)nc4cc3c2C)CC1	49	-	-	?	-	.
Clc1ccc(-c2cccs2)nn1	.	-	-	-	-	-
COC(=O)C[C@@H]1CC[C@H]2[C@H](COc3ccc(NC(=O)Nc4cccc(C#N)c4)cc3C(=O)N2C)O1	-	-	.	.	.	-
CCC(=O)Nc1ccc2c(c1)C(=O)N(C)C[C@@H](OC)[C@@H](C)CN(C(=O)c1ccccn1)[C@@H](C)CO2	-	-	.	.	.	-
C/C(=N\NC(=O)c1cccc2ccccc12)c1ccccn1	-	65	76	-	-	-
O=C(Cc1cccnc1)N[C@H]1CC[C@@H](CCNS(=O)(=O)c2ccccc2Cl)O[C@H]1CO	-	.	.	.	.	.
CC(C)(C)c1ccc(C(=O)NCCOc2ccccc2)cc1	-	-	-	.	-	64.2
Cc1ccc(Nc2ncc3c(n2)CC(c2ccco2)CC3=O)c(C)c1 (stereo not drawn)	54	.	-	-	-	.
O=C1C(=C(c2ccccc2)N2CCOCC2)Cc2ccccc21	.	113.0	.	.	-	60.3
COc1ccc(S(=O)(=O)N(C)C[C@@H]2Oc3ccc(NC(=O)c4ccncc4)cc3CC(=O)N([C@@H](C)CO)C[C@@H]2C)cc1	-	.	.	.	.	-
CCOC(=O)c1sc(NC(=O)C2CC2)cc1C	-	-	-	-	-	-
Cc1ccccc1-c1ccc([C@H]2[C@H]3CN(C(=O)Nc4ccc(F)cc4)CC(=O)N3[C@H]2CO)cc1	.	-	.	.	.	-
C[C@@H]1CN([C@@H](C)CO)C(=O)c2cc(NC(=O)Nc3ccccc3)ccc2O[C@@H](C)CCCCO[C@H]1CN(C)S(=O)(=O)c1ccc(Cl)cc1	-	-	.	.	.	-
CN1CCN(C(=S)NC(=O)c2ccc(C(C)(C)C)cc2)CC1	.	-	-	-	-	-
COc1ccc(C(=O)Nc2ccc(Cl)cc2C(=O)NCc2ccco2)cc1OC	-	.	-	-	-	.
Cc1ccc(S(=O)(=O)Nc2ccc3c(c2)CC(=O)N([C@H](C)CO)C[C@@H](C)[C@@H](CN(C)Cc2ccc(Cl)c(Cl)c2)O3)cc1	-	-	.	.	.	-
CCCCC(=O)NC(=S)Nc1cccc(NC(=O)CC)c1	-	-	-	-	-	.
SMILES	esBAF inh	PAX8 inh HTS	TRPM1 prom inh	MITF act	Wnt act	EWS-Fli block
O=C(NCC[C@H]1CC[C@H](NC(=O)Nc2cc(F)ccc2F)[C@H](CO)O1)Nc1ccc(Cl)cc1	42.7	-	.	.	.	-
COc1ccccc1/C=C/C=N/NC(=O)c1cnccn1	.	-	-	-	-	-
Cc1cc(=O)oc2cc(OC(=O)c3ccccc3)ccc12	-	.	-	-	-	-
CCn1c(=O)c(C(=O)Nc2ccccc2C)c(O)c2ccccc21	44.4	.	-	-	.	.
Cc1cccc(NC(=O)c2cnn(-c3ccccc3)c2C)c1C	63	-	-	.	-	-
Cn1ccnc1SCC(=O)c1cccc(Br)c1	-	.	-	-	.	.
COc1ccc(OC)c(N=c2oc3c(OC)cccc3cc2C(=O)NCc2ccco2)c1	-	.	-	-	.	.
O=C(NNC(=O)c1ccccc1OCc1ccccc1)c1ccccc1F	60	-	-	-	-	-
